Source: PubChem
HCV inh: blocks hepatitis C virus; Huh7.5.1 HCVcc-Cre infection, luciferase reporter, 44 h; Potency, µM (top dose mostly 41.8 µM), usual class: inhibitors; 3.4% of 340,000 active; AID 651820
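HCVcc-Cre virus at an moi near 0.5 was added right after compound to cells cultured 4 h from seeding (1,000 cells/well). Luciferase activity was determined 44 h later, 15 min after substrate addition at RT.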
FMDV antiviral: antivirals against foot and mouth disease virus | FMDV antiviral cell-based qHTS | 1.2% of 410,000 active | Potency, µM (highest dose often 57.9 µM), usual class: inhibitors; calls by dose curve; tested in HEK293T cells; also: read-out not given here; nearly all actives have a fitted effect of over 45% in size
Sm TGR inh: S. mansoni TGR enzyme inhibition | Q962Y6 | purified TGR, DTNB reduction, TNB absorbance 405 nm | Potency, µM (titrated, usually from 114 µM), most hits filed as inhibitors | 3% of 360,000 active; also: nearly all actives have a fitted effect of over 60% in size
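TGR 20 nM + NADPH 100 uM (dispensed conc.), cpd preinc 15 min RT; start with NADPH (500 uM addition) then DTNB (15 mM addition). Kinetic TNB absorbance, 405 nm filter. Four-parameter Hill fit across titration.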
HCMV antiviral: human cytomegalovirus inhibition; 4.5% of 410,000 active; activity change, negative = inhibition, % at 57.5 µM; HFF cells, HCMV-luciferase reporter, 72 h; stronger effect = lower value; in the data active = activity change below about -60%; inconclusive = no clear call, values can overlap the other calls; inactive = above about -39%
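Screen run at 2 compound doses on HFFs infected with reporter HCMV, MOI 1 PFU/cell. Luciferase activity from cell lysates at 72 h post infection gave inhibition relative to buffer-only and Salinomycin wells.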
Vaccinia mCherry: inhibitors of vaccinia virus infection (mCherry reporter signal) | Vaccinia virus mCherry reporter infection, fluorescence | Potency, µM (top dose mostly 36.5 µM), most hits filed as inhibitors | 0.63% of 310,000 active | AID 720579; calls by dose curve; tested in A549 cells; also: nearly all actives have a fitted effect of over 35% in size
VACV Venus inh: vaccinia inhibition (Venus reporter); Vaccinia virus Venus reporter expression, fluorescence; Potency, µM (series often up to 36.5 µM), usual class: inhibitors; 0.46% of 330,000 active; AID 720580; calls by dose curve; tested in A549 cells; also: nearly all actives have a fitted effect of over 30% in size
Numbers stand for hits; n = inactive; u = inconclusive; x = no result shown; + = active, no number. Most compounds without a hit are left out; they make up all but 9.3% or so of the library. Unless noted, calls follow the shape of the dose curve; as a rule, active = well fitted curve in the direction sought with a large enough effect; inconclusive = small, poorly fitted or top-dose-only effect, or another doubt; inactive = no such curve, though single readings can be large; an effect the other way counts as inactive or inconclusive.

SMILES | HCV inh | FMDV antiviral | Sm TGR inh | HCMV antiviral | Vaccinia mCherry | VACV Venus inh
COc1cccc(C(NC(C)=O)c2nc(-c3ccc(N(C)C)cc3)cs2)c1 (configuration not stated) | x | n | x | n | n | n
CCC1(CC)NC(=O)N(CC(=O)Nc2sc3c(c2C(N)=O)CCC3)C1=O | u | n | 45µM | n | n | n
CCN(CC)Cc1cc(O)c(CN(CC)CC)cc1O | n | n | 3.16µM | n | x | x
CCc1ccc(S(=O)(=O)NCc2nc3cccnc3n2Cc2ccccc2Cl)cc1 | x | n | n | u | n | n
O=C(O)CC(NC(=O)C(c1ccccc1)c1ccccc1)c1ccc(F)cc1 (configuration not stated) | n | n | n | u | x | x
Cc1cccc(CN2CCN(C(=O)Cc3ccccc3)CC2)c1 | n | n | n | n | u | n
Cc1ccc(C(=O)c2ccc([N+](=O)[O-])cc2)c(C)c1 | n | n | u | n | x | u
COc1ccccc1NC(=O)c1cc(Sc2nncn2C)nc2ccccc12 | n | n | n | n | x | 11µM
O=C(Nc1ccccc1)c1ccc(F)c(S(=O)(=O)N2CCOCC2)c1 | n | n | n | n | x | x
Cc1cc(C)c2cc(CN(CCO)C(=O)Nc3ccc(Cl)cc3)c(=O)[nH]c2c1 | n | u | n | n | x | u
CCOc1ccc(-c2cc(C(=O)NCCc3ccc(OC)c(OC)c3)c3c(-c4ccc(F)cc4)[nH]nc3n2)cc1 | x | n | n | -91.9 | u | u
COc1cccc(NC(=O)CN(C)S(=O)(=O)c2ccc3c(c2)CCC(=O)N3)c1 | n | n | n | x | n | n
Cc1ccc(S(=O)(=O)NCC(c2cccnc2)N2CCOCC2)cc1 (configuration not stated) | n | n | n | -79 | x | x
Cc1cc2c(cc1S(=O)(=O)N1CCN(c3ccccc3F)CC1)OCC(=O)N2 | n | n | n | n | n | n
Cn1c(=O)[nH]c(=O)c2c1nc1n2CCS1 | n | n | n | n | n | n
CCOC(=O)c1nnn(-c2nonc2-n2cccc2)c1CCl | n | 14µM | 8.9µM | u | x | n
Cc1csc(=O)n1CC(=O)OCC(=O)NNC(=O)c1ccc([N+](=O)[O-])cc1 | n | n | n | n | n | n
COc1cc(C(=O)NCC(=O)N/N=C/c2ccc(-c3cccc([N+](=O)[O-])c3)o2)cc(OC)c1OC | u | n | n | n | u | n
O=C(Cc1ccc(S(=O)(=O)N2CCCC2)s1)Nc1cccc([N+](=O)[O-])c1 | u | n | x | n | x | x
Cc1ccc(C(=O)Cn2c(=N)n(N)c3ccccc32)cc1 | n | 40µM | n | n | x | x
O=C(NCCOc1nc(N2CCCCC2)nc(N2CCCCC2)n1)Nc1ccccc1 | u | n | n | u | n | n
O=C(/C=C/c1ccco1)Nc1ccc(CN2CCOCC2)cc1 | n | n | 20µM | n | x | x
O=C1/C(=C/c2ccccc2)CCc2ccc(Cl)nc21 | u | 35µM | x | -63 | n | n
Cc1cccc(NC(=O)/C(C#N)=C/c2ccccc2O)n1 | n | n | 89µM | n | x | x
CC(C)(C)c1cc(C2=CSC3=NCCN23)cc(C(C)(C)C)c1O | 5.62µM | u | n | x | x | x
SMILES | HCV inh | FMDV antiviral | Sm TGR inh | HCMV antiviral | Vaccinia mCherry | VACV Venus inh
O=C(O)Cc1csc(NC(=O)c2ccco2)n1 | n | n | n | n | x | n
C#CCn1c(O)c(N=NC(=O)C(O)c2ccccc2)c2ccccc21 (configuration not stated) | n | n | n | n | 13µM | u
COc1ccc(-c2cn3nc(N4CCC(C(=O)Nc5cc(Cl)ccc5C)CC4)sc3n2)cc1 | x | n | n | u | n | n
Cc1sc2ncnc(N3CCC(C(=O)Nc4ccc(OC(F)F)c(Cl)c4)CC3)c2c1C | 20µM | u | x | n | x | x
Cc1ccccc1NC(=O)c1ccc(NS(=O)(=O)c2cc(C(C)(C)C)cc(C)c2C)cc1 | u | n | n | n | u | u
COc1cc(/C=C/c2ccc3cccc(OC)c3n2)c(OC(C)=O)c([N+](=O)[O-])c1 | 8.9µM | u | n | -84 | x | x
CC1C(=O)N2CCCc3cc(NC(=O)C(=O)NCCc4ccc(F)cc4)cc1c32 (configuration not stated) | 11µM | n | n | n | n | n
COc1ccc(-n2c(C)cc(C(=O)COC(=O)c3ccc(O)cc3O)c2C)cc1 | 10µM | n | n | -81 | x | x
CCCc1nn(C)c(C(=O)Nc2cccc3ccccc23)c1Cl | n | n | n | n | n | n
Fc1ccc2[nH]c3c(N4CCN(C5CCCCC5)CC4)ncnc3c2c1 | x | x | n | x | x | x
COC(=O)c1ccc(S(=O)(=O)NCCSc2nnc3c4ccccc4n(C)c3n2)cc1 | 10µM | n | n | n | x | x
CCCCN(CCCC)CCCNC(=O)c1ccc2nc(N3CCCCC3)sc2c1 | x | n | 28.2µM | n | n | n
Cn1c(=O)[nH]c(=O)c2c1nc(Br)n2CC(O)COc1ccccc1 (configuration not stated) | n | x | n | n | n | n
CC(NC(=O)C(=O)N1CCCCC1)C(c1cccs1)N1CCN(c2ccccc2)CC1 (configuration not stated) | n | n | n | + | n | n
CN(C)C(=O)CSc1nc2ccc(N3C(=O)c4ccccc4C3=O)cc2s1 | n | n | n | -65 | x | x
Cc1ccc(CN2CCSc3ccc(C(=O)NCc4cccnc4)cc32)cc1 | 25.1µM | n | n | n | x | x
Cc1cc(/C=C2\SC(=Nc3ccccc3)NC2=O)c(C)n1-c1ccc(S(N)(=O)=O)cc1 | 4.5µM | u | u | -96 | x | u
C=CCn1c(C)cc(C(=O)COC(=O)c2cncc(Br)c2)c1C | n | n | u | n | x | x
CCOC(=O)c1cccc(NC(=S)NC(=O)c2cccnc2)c1 | n | n | 22µM | n | n | n
CCN(CC)S(=O)(=O)c1ccc(C(=O)NCc2n[nH]c(=S)n2-c2ccc(Cl)c(Cl)c2)cc1 | n | n | n | n | n | n
CCOC1=C2[C@@H](CN(S(=O)(=O)c3ccc(C)cc3)[C@H]2c2ccc(Cl)cc2)[C@H]2C(=O)N(c3ccccc3)C(=O)[C@H]2C1 | x | n | x | n | n | n
O=C(CSc1nnc(-c2ccc(Cl)cc2)n1-c1ccccc1)N/N=C/c1ccccc1C(=O)O | n | n | n | n | n | n
Cc1ccc(NC(=O)c2ccc(F)c(S(=O)(=O)N3CCOCC3)c2)cc1F | x | u | n | -69 | u | n
CCOC(=O)c1oc2ccccc2c1CN1CCOCC1 | n | n | n | n | x | x
Cc1cnc(NC(=O)c2nn(C)cc2[N+](=O)[O-])s1 | u | n | x | -99.0 | n | n
